# According to PubChem BioAssay (EPA / NIEHS):
# Active and inactive are the calls of the source. The calls were made as follows: active = hit-call score of the fitted dose curve at least 0.9, where 1 is the maximum; inactive = score below 0.9.
# Tests used:
# [1] = target: Transcription factor E2F1 (Homo sapiens) (UniProt Q01094); experiment: ATG_E2F_CIS: Attagene CIS-FACTORIAL HepG2 Assay for human E2F Transcription Factor 1 (AID 2282935); settings: HepG2 Attagene cis-reporter, E2F reporter RNA transcripts; actives raise or lower the signal
# In short: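 In this cis-factorial format, endogenous factor activity drives transfected reporters in HepG2; transcripts collected at 24 h are quantified by fluorescence after RT-PCR and capillary separation.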
# [2] = ATG_E_Box_CIS: Attagene CIS-FACTORIAL HepG2 Assay for human Enhancer Box (E-box) (AID 2282936); settings: HepG2 E-box cis-reporter transcription, actives raise or lower the signal
# In short: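 Measured 24 h post-dosing in HepG2 cells transfected with multiple cis-regulated reporter units, signal being reporter mRNA induction detected by fluorescent RT-PCR with capillary electrophoresis; gain or loss fitted against DMSO.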
# [3] = ATG_M_61_CIS: Attagene CIS-FACTORIAL HepG2 Assay for M61 Transcription Factor (Internal Marker) (AID 2282937); settings: HepG2 Attagene CIS-FACTORIAL M61 internal marker reporter; actives raise or lower the signal
# In short: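 Using transiently transfected HepG2 liver cells, reporter transcript levels were assessed 24 h post-dosing by RT-PCR and capillary electrophoresis. Changes in either direction were fitted relative to DMSO controls.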
# [4] = ATG_EGR_CIS: Attagene CIS-FACTORIAL HepG2 Assay for human Early Growth Response 1 (EGR1) (AID 2282938); settings: HepG2 Attagene CIS-FACTORIAL EGR reporter mRNA; actives raise or lower the signal
# In short: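 Fluorescent capillary-electrophoresis signal of reporter cDNA fragments serves as read-out. HepG2 cells bear transiently transfected cis-promoter reporter units and are exposed 24 h; gain- or loss-of-signal is fitted against DMSO.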
# [5] = ATG_M_19_CIS: Attagene CIS-FACTORIAL HepG2 Assay for M19 Transcription Factor (Internal Marker) (AID 2282939); settings: HepG2 Attagene CIS-FACTORIAL M19 internal marker reporter; actives raise or lower the signal
# In short: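 HepG2 cells transiently transfected with cis-regulated multiple reporter transcription units were dosed for 24 h; reporter mRNA was quantified by RT-PCR, 6-FAM primer-extension labelling, HpaI digestion and capillary electrophoresis, with bidirectional fitting against DMSO baseline.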
# [6] = ATG_Ets_CIS: Attagene CIS-FACTORIAL HepG2 Assay for human Erythroblast Transformation Specific (ETS) (AID 2282941); settings: HepG2 ETS cis-reporter transcription, actives raise or lower the signal
# In short: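 RT-PCR/capillary electrophoresis fluorescence read-out of reporter mRNA; HepG2 transient multi-reporter transfection; 24 h compound exposure; gain or loss of signal fitted bidirectionally relative to DMSO.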
# [7] = target: Hepatocyte nuclear factor 3-beta (Homo sapiens) (UniProt Q9Y261); experiment: ATG_FoxA2_CIS: Attagene CIS-FACTORIAL HepG2 Assay for human Forkhead box A2 (FOXA2) (AID 2282942); settings: HepG2 cis-reporter transcription factor activity, 24 h; actives raise or lower the signal
# In short: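 Fluorescence signal of reporter cDNA fragments, separated by capillary electrophoresis, reflects endogenous transcription factor activity in transfected HepG2 after 24 h. Both increases and decreases fitted against DMSO.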
# [8] = ATG_FoxO_CIS: Attagene CIS-FACTORIAL HepG2 Assay for human Forkhead box O (FoxO) (AID 2282943); settings: HepG2 Attagene cis-reporter, FoxO element, mRNA; actives raise or lower the signal
# In short: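 HepG2 cells transiently transfected with cis-promoter-driven multiple reporter transcription units; 24 h after chemical dosing, reporter mRNA quantified by RT-PCR, fluorescent primer extension, HpaI digestion and capillary electrophoresis. Bidirectional fitting versus DMSO baseline.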
# [9] = ATG_GATA_CIS: Attagene CIS-FACTORIAL HepG2 Assay for human GATA Binding Protein (AID 2282944); settings: HepG2 GATA cis-element reporter, Attagene multiplex mRNA; actives raise or lower the signal
# In short: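 HepG2 cells transiently transfected with multiplexed cis-element reporter units reflecting endogenous transcription factor activity; reporter mRNA measured after 24 h dosing by RT-PCR, 6-FAM labeling, HpaI digestion and capillary electrophoresis. Bidirectional fitting versus DMSO baseline.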
# [10] = ATG_ERE_CIS: Attagene CIS-FACTORIAL HepG2 Assay for Estrogen Response Element (ERE) (AID 2282940); settings: HepG2 ERE cis-reporter, Attagene RNA transcript; actives raise or lower the signal
# In short: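 HepG2 cells transiently transfected with cis-promoter-driven multiplexed reporter transcription units report endogenous TF activity. After 24 h compound exposure, reporter mRNA is quantified by RT-PCR with capillary electrophoresis fluorescence; bidirectional fitting versus DMSO baseline.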
# Chain of Hepatocyte nuclear factor 3-beta (Homo sapiens) (Q9Y261 whole entry, looked up, the tested form may be a part): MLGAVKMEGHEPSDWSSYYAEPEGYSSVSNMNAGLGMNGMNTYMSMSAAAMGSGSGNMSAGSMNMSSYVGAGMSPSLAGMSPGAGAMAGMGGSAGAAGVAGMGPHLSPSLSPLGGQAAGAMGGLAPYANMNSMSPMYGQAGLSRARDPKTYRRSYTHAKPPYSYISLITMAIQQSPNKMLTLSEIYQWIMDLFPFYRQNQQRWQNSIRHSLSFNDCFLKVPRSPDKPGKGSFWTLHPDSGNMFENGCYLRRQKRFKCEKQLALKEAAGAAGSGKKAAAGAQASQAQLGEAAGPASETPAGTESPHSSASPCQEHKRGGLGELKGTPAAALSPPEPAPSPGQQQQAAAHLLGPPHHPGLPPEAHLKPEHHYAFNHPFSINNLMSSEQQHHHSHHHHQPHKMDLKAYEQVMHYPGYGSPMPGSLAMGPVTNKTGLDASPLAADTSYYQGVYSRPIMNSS
# Chain of Transcription factor E2F1 (Homo sapiens) (Q01094 whole entry, looked up): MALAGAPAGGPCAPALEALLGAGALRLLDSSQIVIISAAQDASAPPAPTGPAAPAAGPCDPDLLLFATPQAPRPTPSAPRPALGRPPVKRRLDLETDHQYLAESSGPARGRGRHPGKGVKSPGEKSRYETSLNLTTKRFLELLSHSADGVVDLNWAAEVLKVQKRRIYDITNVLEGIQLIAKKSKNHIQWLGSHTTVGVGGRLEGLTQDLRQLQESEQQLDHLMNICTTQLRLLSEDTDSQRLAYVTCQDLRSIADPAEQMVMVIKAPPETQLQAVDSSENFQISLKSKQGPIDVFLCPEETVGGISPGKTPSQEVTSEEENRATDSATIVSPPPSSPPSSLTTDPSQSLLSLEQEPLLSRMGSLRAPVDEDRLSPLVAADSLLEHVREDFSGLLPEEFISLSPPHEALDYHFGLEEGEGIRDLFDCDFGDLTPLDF
SMILES,outcome [1],outcome [2],outcome [3],outcome [4],outcome [5],outcome [6],outcome [7],outcome [8],outcome [9],outcome [10],AC50 [10],AC50 [4],AC50 [9],AC50 [6],AC50 [8],AC50 [2],AC50 [5]
O=C(Oc1ccccc1)c1ccccc1C(=O)Oc1ccccc1,inactive,inactive,inactive,inactive,inactive,inactive,inactive,inactive,inactive,,,,,,,,
CC(=O)OCc1ccccc1,inactive,inactive,inactive,inactive,inactive,inactive,inactive,inactive,inactive,,,,,,,,
N#CC1(N)CCCCC1,inactive,inactive,inactive,inactive,inactive,,inactive,inactive,inactive,,,,,,,,
CCN(CC)c1cccc(C)c1,inactive,inactive,inactive,inactive,inactive,inactive,inactive,inactive,inactive,,,,,,,,
COc1ccc(C(=O)/C(Br)=C\C(=O)O)cc1,inactive,inactive,inactive,,inactive,inactive,inactive,inactive,inactive,inactive,,,,,,,
CCCCCCO,inactive,inactive,inactive,inactive,inactive,inactive,inactive,inactive,inactive,,,,,,,,
CC1(C)CC(O)CC(C)(C)N1[O],inactive,inactive,inactive,,inactive,inactive,inactive,inactive,inactive,inactive,,,,,,,
CCC(C)C(=O)OCCc1ccccc1 (configuration not stated),inactive,inactive,inactive,,inactive,inactive,inactive,inactive,inactive,inactive,,,,,,,
Nc1ncnc2nc[nH]c12,inactive,inactive,inactive,inactive,inactive,inactive,inactive,inactive,inactive,,,,,,,,
C=Cc1ccc(OC(C)=O)cc1,inactive,inactive,inactive,inactive,inactive,inactive,inactive,inactive,inactive,,,,,,,,
CC12CCC(CC1)C(C)(C)O2,inactive,inactive,inactive,inactive,inactive,inactive,inactive,inactive,inactive,,,,,,,,
CCCCCCCCCCCCC,inactive,inactive,inactive,inactive,inactive,inactive,inactive,inactive,inactive,,,,,,,,
C=Cc1cccc(C)c1,inactive,inactive,inactive,,inactive,inactive,inactive,inactive,inactive,inactive,,,,,,,
CC/C=C\CCOC(=O)c1ccccc1O,inactive,inactive,inactive,inactive,inactive,inactive,inactive,inactive,inactive,,,,,,,,
Cc1cc(C)n(CO)n1,inactive,inactive,inactive,inactive,inactive,inactive,inactive,inactive,inactive,,,,,,,,
CCCCCCCC(=O)OCC(COC(=O)CCCCCCC)OC(=O)CCCCCCC,inactive,inactive,inactive,inactive,inactive,inactive,inactive,inactive,inactive,,,,,,,,
N#Cc1ccc(C2CCCc3cncn32)cc1 (configuration not stated),inactive,inactive,inactive,inactive,inactive,inactive,inactive,inactive,inactive,,,,,,,,
Cc1ccccc1CCO,inactive,inactive,inactive,,inactive,inactive,inactive,inactive,inactive,inactive,,,,,,,
CC(C)C(=O)OCCOc1ccccc1,inactive,inactive,inactive,,inactive,inactive,inactive,inactive,inactive,inactive,,,,,,,

SMILES,outcome [1],outcome [2],outcome [3],outcome [4],outcome [5],outcome [6],outcome [7],outcome [8],outcome [9],outcome [10],AC50 [10],AC50 [4],AC50 [9],AC50 [6],AC50 [8],AC50 [2],AC50 [5]
CCc1cccc(C)c1N(C(=O)CS(=O)(=O)O)C(C)COC (configuration not stated),inactive,inactive,inactive,,inactive,inactive,inactive,inactive,inactive,,27.5 µM (active),,,,,,
CCC[Si](OC)(OC)OC,inactive,inactive,inactive,,inactive,inactive,inactive,inactive,inactive,inactive,,,,,,,
CCCCC1CCC(=O)O1 (configuration not stated),inactive,inactive,inactive,inactive,inactive,,inactive,inactive,inactive,,,,,,,,
CC(C)CC(=O)OCc1ccccc1,inactive,inactive,inactive,,inactive,inactive,inactive,inactive,inactive,inactive,,,,,,,
CCNc1nc(NC(C)(C)C)nc(OC)n1,inactive,inactive,inactive,inactive,inactive,inactive,inactive,inactive,inactive,,,,,,,,
CC1=CP(=O)(c2ccccc2)CC1 (configuration not stated),inactive,inactive,inactive,inactive,inactive,inactive,inactive,inactive,inactive,,,,,,,,
CC=C(C)C(C)=O,inactive,inactive,inactive,inactive,inactive,inactive,inactive,inactive,inactive,,,,,,,,
CC(C)COC(=O)CC(C(=O)OCC(C)C)S(=O)(=O)O (configuration not stated),inactive,inactive,inactive,,inactive,inactive,inactive,inactive,inactive,inactive,,,,,,,
CO[Si](CCCS)(OC)OC,inactive,inactive,inactive,inactive,inactive,,inactive,inactive,inactive,,,,,,,,
CC1(C)CCC[C@]2(C)[C@H]3CC(=O)O[C@]3(C)CC[C@@H]12,inactive,inactive,,inactive,inactive,inactive,inactive,inactive,inactive,inactive,,,,,,,
COc1ccc(-c2coc3cc(O)cc(O)c3c2=O)cc1,inactive,inactive,inactive,,inactive,inactive,inactive,inactive,inactive,,0.397 µM (active),,,,,,
C=CC(=O)NCOCCCC,inactive,inactive,,inactive,inactive,inactive,inactive,inactive,inactive,inactive,,,,,,,
CCC(C)(O)CCCC(C)C (configuration not stated),inactive,inactive,inactive,,inactive,inactive,inactive,inactive,inactive,inactive,,,,,,,
CC1C(C)(C)C2=C(C(=O)CCC2)C1(C)C (configuration not stated),inactive,inactive,inactive,,inactive,inactive,inactive,inactive,inactive,,26.6 µM (active),,,,,,
C=C(C)C(=O)OCC(O)COc1ccc(C(C)(C)c2ccc(OCC(O)COC(=O)C(=C)C)cc2)cc1 (configuration not stated),inactive,inactive,,,inactive,,inactive,inactive,,inactive,,39.8 µM (active),166 µM (active),,,,
Cc1noc(NS(=O)(=O)c2ccc(N)cc2)c1C,inactive,inactive,,inactive,inactive,inactive,inactive,inactive,inactive,inactive,,,,,,,
CC(=O)OCCc1ccccc1,inactive,inactive,,inactive,inactive,inactive,inactive,inactive,inactive,inactive,,,,,,,
CCCCCCCCCCCC(C)=O,inactive,inactive,,inactive,inactive,,inactive,,inactive,,1.3 µM (active),,,160 µM (active),171 µM (active),,
Nc1ccnc(=O)[nH]1,inactive,inactive,,inactive,inactive,,inactive,inactive,inactive,inactive,,,,,,,

SMILES,outcome [1],outcome [2],outcome [3],outcome [4],outcome [5],outcome [6],outcome [7],outcome [8],outcome [9],outcome [10],AC50 [10],AC50 [4],AC50 [9],AC50 [6],AC50 [8],AC50 [2],AC50 [5]
C=C1C[C@H]2[C@@H]3C=C(C)C4=CC(=O)CC[C@]4(C)[C@H]3CC[C@]2(C)[C@@]1(OC(C)=O)C(C)=O,inactive,,inactive,,inactive,,inactive,,,inactive,,,93.6 µM (active),,93.7 µM (active),97.6 µM (active),
CCCCOC(=O)CCC(C)=O,inactive,inactive,,inactive,inactive,inactive,inactive,inactive,inactive,inactive,,,,,,,
COc1cc(C)ccc1O,inactive,inactive,,inactive,inactive,inactive,inactive,inactive,inactive,inactive,,,,,,,
CC(C)(C)NC(=O)[C@H]1CC[C@H]2[C@@H]3CC[C@H]4NC(=O)C=C[C@]4(C)[C@H]3CC[C@]12C,inactive,inactive,,inactive,inactive,inactive,inactive,inactive,inactive,inactive,,,,,,,
COc1cc(O)c(C(=O)c2ccccc2)cc1S(=O)(=O)O,inactive,inactive,,inactive,inactive,inactive,inactive,inactive,inactive,,56 µM (active),,,,,,
CCCCCC1=CCCC1=O,inactive,inactive,inactive,,inactive,inactive,inactive,inactive,inactive,inactive,,,,,,,
O=C1CCCN1C1CCCCC1,inactive,inactive,inactive,,inactive,,inactive,inactive,inactive,inactive,,,,,,,
CCCC=C(C=O)CC,inactive,inactive,,inactive,inactive,inactive,inactive,inactive,inactive,inactive,,,,,,,
CC1(C)[C@@H]2CC[C@@]1(C)C(=O)C2,inactive,inactive,,inactive,inactive,,inactive,inactive,inactive,inactive,,,,,,,
CC(=O)OCC=C(C)C,inactive,inactive,,inactive,inactive,inactive,inactive,inactive,inactive,inactive,,,,,,,
CCCc1ccc(O)c(OC)c1,inactive,inactive,,inactive,inactive,inactive,inactive,inactive,inactive,,,,,,,,
O=C1CCCCCCCCCCC1,inactive,inactive,inactive,,inactive,inactive,inactive,inactive,inactive,,,,,,,,
CC(=O)OC(C)c1ccccc1 (configuration not stated),inactive,inactive,inactive,,inactive,inactive,inactive,inactive,inactive,,,,,,,,
N=C1C=CC(=C(c2ccc(N)cc2)c2ccc(N)cc2)C=C1,inactive,,inactive,,,,inactive,,,inactive,,,26.2 µM (active),25.4 µM (active),180 µM (active),72.5 µM (active),100 µM (active)
Cn1cccc1,inactive,inactive,inactive,,inactive,inactive,inactive,inactive,inactive,inactive,,,,,,,
CCCCNS(=O)(=O)c1ccccc1,inactive,inactive,,inactive,inactive,inactive,inactive,inactive,inactive,inactive,,,,,,,
c1ccc2sc(SSN3CCOCC3)nc2c1,inactive,inactive,inactive,,inactive,inactive,inactive,,inactive,inactive,,,,,158 µM (active),,
c1ccc2cnccc2c1,inactive,inactive,inactive,,inactive,,inactive,inactive,inactive,inactive,,,,,,,
